Inconclusive results are not listed. Activity calls are given as the source filed them. The call rests on the fitted dose curve; in most records, active means well fitted curve in the direction sought with a large enough effect; inconclusive means small, poorly fitted or top-dose-only effect, or another doubt; inactive means no such curve, though single readings can be large; an effect the other way counts as inactive or inconclusive. Where a SMILES comes first, the peptide text is derived from it. The star is where a group is joined. PhAc = O=C(Cc1ccccc1)*
Columns and labels:
[1] = target: Glutathione peroxidase 1 (Homo sapiens) (UniProt P07203); assay: Primary qHTS Assay for Inhibitors of Recombinant Selenoprotein Glutathione Peroxidase 1 (GPX1) (AID 1845191); further: nearly all actives have a fitted effect of over 65% in size; on activity, negative = inhibition: on the % scale 0 is the no-effect control and ±100 the full control effect
Chain of Glutathione peroxidase 1 (Homo sapiens) (P07203 whole entry, looked up): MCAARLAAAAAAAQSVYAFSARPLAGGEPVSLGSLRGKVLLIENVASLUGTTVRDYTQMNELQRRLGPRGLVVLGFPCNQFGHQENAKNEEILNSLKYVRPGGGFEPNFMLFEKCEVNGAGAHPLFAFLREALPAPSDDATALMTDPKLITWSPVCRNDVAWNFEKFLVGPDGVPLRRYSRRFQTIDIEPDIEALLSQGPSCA
Summary of the method: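 GPX1 10 nM, GR 100 nM, GSH 1 mM, NADPH 0.5 mM, CHP 0.5 mM (final). 30-min cpd preincubation, RT. Ex340/Em450 read t=0, t=15 min.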

[2] = target: Phospholipid hydroperoxide glutathione peroxidase GPX4 (Homo sapiens) (UniProt P36969); assay: Primary qHTS Assay for Inhibitors of Recombinant Selenoprotein Glutathione Peroxidase 4 (GPX4) (AID 1845192); further: nearly all actives have a fitted effect of over 65% in size; on activity change, negative = inhibition: series mostly up to about 50 µM; on the % scale 0 is the no-effect control and ±100 the full control effect
Chain of Phospholipid hydroperoxide glutathione peroxidase GPX4 (Homo sapiens) (P36969 whole entry, looked up): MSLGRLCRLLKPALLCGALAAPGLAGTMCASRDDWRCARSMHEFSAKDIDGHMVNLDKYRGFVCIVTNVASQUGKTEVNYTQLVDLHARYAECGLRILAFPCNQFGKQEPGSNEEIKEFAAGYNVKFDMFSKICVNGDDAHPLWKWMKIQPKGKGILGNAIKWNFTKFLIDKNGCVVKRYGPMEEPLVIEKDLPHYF
Summary of the method: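 qHTS, GR-coupled: GPX4 200 nM + cpd 30 min RT → GSH 1 mM, NADPH 0.5 mM, GR 100 nM → CHP 0.5 mM start; fluor 340/450 at t0 and t15 min; no-enzyme wells as control.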

[3] = target: Luciferin 4-monooxygenase (Photinus pyralis) (UniProt P08659); assay: Primary firefly luciferase (FLuc) qHTS assay for identification of artifact compounds. (AID 1845220); further: nearly all actives have a fitted effect of over 60% in size; further: potency means the concentration at half of the fitted maximal effect;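 on activity change, negative = inhibition: series mostly up to about 54 µM; plate controls were DMSO vehicle for no effect and no enzyme for full effect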
Summary of the method: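 Reaction readout was CCD-imaged luminescence, taken 5 min after adding 10 nM purified firefly enzyme to compound-treated wells holding 10 uM luciferin and ATP in pH 7.6 buffer.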

[4] = test system: Nanoluciferase (engineered Oplophorus gracilirostris luciferase); assay: Primary Nanoluciferase (NLuc) qHTS assay for identification of artifact compounds. (AID 1845222);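 further: NLuc secreted into diluted conditioned medium of S16 cells; series mostly up to about 54 µM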
Summary of the method: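 Concentration-response data were obtained by luminescence after 5 min with Nano-Glo substrate at 1:100. The enzyme was diluted S16 NLuc-expressing cell medium, preincubated with compound for 15 min at RT. Curves were fitted with a 4-parameter Hill model.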

[5] = Primary redox qHTS assay for identification of artifact compounds. (AID 1845223);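 further: 0% = DMSO and 100% = reference compound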
Summary of the method: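 Redox-cycling detection via DTT (250 uM final) oxidation coupled to Amplex Red (25 uM)/HRP (250 mU/mL) in HBSS. 15 min preincubation plus 30 min after DTT, room temperature. Ex/Em 525/598 nm; 4-parameter Hill fit against DMSO and 10 uM DA3003.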

CCOC(=O)CNC(=O)[C@@H]1CCCN1C(=O)Cc1ccccc1 (PhAc-Pro-Gly-OEt)
inactive: Potency [1] | Potency [2] | Potency [3] | Potency [4] | Potency [5]

COc1cc(/C=C/C(=O)OC[C@H]2O[C@@H](OC3OC=C(C(=O)O)C4C(O)CC(C)(O)C34)[C@H](O)[C@@H](O)[C@@H]2O)cc(OC)c1O (stereo not given in full)
inactive: Potency [1] | Potency [2] | Potency [3] | Potency [4] | Potency [5]

O=C(/C=C/c1ccc(O)cc1)OC[C@H]1O[C@H](O[C@@]2(CO)O[C@@H](CO)[C@H](O)[C@H]2O)[C@H](O)[C@@H](O)[C@@H]1O
inactive: Potency [1] | Potency [2] | Potency [3] | Potency [4] | Potency [5]

O=C(CCc1ccccc1)c1c(O)c([C@@H]2O[C@H](CO)[C@@H](O)[C@H](O)[C@H]2O)c(O)c([C@@H]2O[C@H](CO)[C@@H](O)[C@H](O)[C@H]2O)c1O
inactive: Potency [1] | Potency [2] | Potency [3] | Potency [4] | Potency [5]

NC(N)=NCCC[C@H](NC(=O)c1sccc1NS(=O)(=O)c1cccc2nsnc12)C(=O)O
inactive: Potency [1] | Potency [2] | Potency [3] | Potency [4] | Potency [5]

O=C(O)C[C@H]1CCC(=O)[C@@H]1C/C=C\CCO
inactive: Potency [1] | Potency [2] | Potency [3] | Potency [4] | Potency [5]

COc1ccc(O[C@@H]2O[C@H](CO)[C@@H](O)[C@H](O)[C@H]2O)cc1OC
inactive: Potency [1] | Potency [2] | Potency [3] | Potency [4] | Potency [5]

O=C(CC1CC(c2ccc(F)cc2F)=NO1)N1CCOCC1 (stereo not given)
active: Potency [3] 2130 nM
inactive: Potency [1] | Potency [2] | Potency [4] | Potency [5]

CC1=CC23[C@H](C=C(C(=O)O)[C@@H]2COC(=O)[C@]3(O)CO)[C@@H]1C (stereo not given in full)
inactive: Potency [1] | Potency [2] | Potency [3] | Potency [4] | Potency [5]

OC[C@H]1O[C@@H](OC[C@H]2O[C@@H](OCc3ccccc3)[C@H](O)[C@@H](O)[C@@H]2O)[C@H](O)[C@@H](O)[C@@H]1O
inactive: Potency [1] | Potency [2] | Potency [3] | Potency [4] | Potency [5]

COc1ccc(C(=O)OC2C3C=COC(OC4OC(CO)C(O)C(O)C4O)C3C3(CO)OC23)cc1OC (stereo not given)
inactive: Potency [1] | Potency [2] | Potency [3] | Potency [4] | Potency [5]

CC1=C(C(=O)OC2OC(COC3OC(CO)C(O)C(O)C3O)C(O)C(O)C2O)C(C)(C)CCC1 (stereo not given)
inactive: Potency [1] | Potency [2] | Potency [3] | Potency [4] | Potency [5]

C/C(=C\C(=O)C(C)C1CCC2C3=C(CCC21C)C1(C)CCC(=O)C(C)(C)C1(O)CC3)C(C)(C)O (stereo not given)
inactive: Potency [1] | Potency [2] | Potency [3] | Potency [4] | Potency [5]

C=C[C@H]1[C@H](O[C@@H]2O[C@H](CO)[C@@H](O)[C@H](O)[C@H]2O)OC=C(C(=O)OC)[C@H]1CCO
inactive: Potency [1] | Potency [2] | Potency [3] | Potency [4] | Potency [5]

CC1(C)C(=O)CCC2(C)C1C(O)C=C1COC(=O)C12O (stereo not given)
inactive: Potency [1] | Potency [2] | Potency [3] | Potency [4] | Potency [5]

COc1cc2c(cc1OC)N1C(=O)C[C@@]34C=CC[N@+]5([O-])CC[C@H]2[C@H](CC3)[C@@]145
inactive: Potency [1] | Potency [2] | Potency [3] | Potency [4] | Potency [5]

COC1OC(O)C2(CCC3(O2)C(C)CC2OC(=O)C4(C)CCCC3(C)C24)C1O (stereo not given)
inactive: Potency [1] | Potency [2] | Potency [3] | Potency [4] | Potency [5]

O=C(/C=C/c1ccc(O)cc1)O[C@@H]1C[C@@](O)(C(=O)O)C[C@@H](O)[C@@H]1O
inactive: Potency [1] | Potency [2] | Potency [3] | Potency [4] | Potency [5]

OC[C@@]1(O)CO[C@H](OC[C@H]2O[C@@H](OC(CCCCc3ccc(O)cc3)CCc3ccc(O)cc3)[C@H](O[C@H]3OC[C@](O)(CO)[C@H]3O)[C@@H](O)[C@@H]2O)[C@@H]1O (stereo not given in full)
inactive: Potency [1] | Potency [2] | Potency [3] | Potency [4] | Potency [5]

CN1CCN(c2nc(-c3ccc(C(=O)NC4(C(=O)NCC#N)CCCCC4)cc3)cs2)CC1
inactive: Potency [1] | Potency [2] | Potency [3] | Potency [4] | Potency [5]

O=C(O)Cc1cn([C@@H]2O[C@H](CO)[C@@H](O)[C@H](O)[C@H]2O[C@@H]2O[C@H](CO)[C@@H](O)[C@H](O)[C@H]2O)c2ccccc12
inactive: Potency [1] | Potency [2] | Potency [3] | Potency [4] | Potency [5]

C=C1CCC2(OC1)OC1CC3C4CC=C5CC(O)CC(O[C@@H]6OC[C@H](OC(=O)C(O)C(C)CC)[C@H](O)[C@H]6O[C@@H]6O[C@@H](C)[C@H](O)[C@@H](O)[C@H]6O)C5(C)C4CCC3(C)C1C2C (stereo not given in full)
inactive: Potency [1] | Potency [2] | activity change, negative = inhibition [3] 0.354% [at 11.6 µM] | activity, negative = inhibition [4] 4.49% [at 11.6 µM] | redox activity (% of DA3003) [5] -3.18% [at 11.5 µM]

— PubChem BioAssay (NCATS)
